FGF22 binding: binders of recombinant human FGF22 by thermal shift; Q9HCT0; SYPRO orange fluorescence; percent of sucrose octasulfate shift, DMSO zero; activity (Tm shift, normalised), % at 9.99 µM; hit rate 1.5% among 340,000; AID 651658;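 active = mean Tm shift, scaled 0 neutral to 100 positive control, at about 1.3% or above, every replicate too, limit read from the data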
CDK5 p35 inh: inhibitors of human CDK5/p35 kinase. hit rate 0.01% among 330,000. Recombinant CDK5/p35, ADP-Glo luminescence, 60 min. inhibition, % at 10 µM. Q00535+Q15078;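 active = highest replicate inhibition of at least 50% and at least 75% of replicates reaching 50%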
PvdQ inh: blocks Pseudomonas aeruginosa PvdQ acylase activity; purified PvdQ acylase, fluorescence plate reader; inhibition, % at 10 µM; hit rate 0.063% among 340,000; AID 488965; in the data active = inhibition above about 30%, passing the limit was not always enough
dFosB act-1: mouse delta FosB homodimer activation; P13346; purified delta FosB, TAMRA-CDK5 oligo fluorescence polarization; percent of positive-control signal above neutral wells; activation, % at 25 µM; hit rate 0.99% among 340,000;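 active = mean activation above about 17%, with every replicate also reaching it, limit read from the data, passing the limit was not always enough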
Target sequence (P13346 whole entry, looked up): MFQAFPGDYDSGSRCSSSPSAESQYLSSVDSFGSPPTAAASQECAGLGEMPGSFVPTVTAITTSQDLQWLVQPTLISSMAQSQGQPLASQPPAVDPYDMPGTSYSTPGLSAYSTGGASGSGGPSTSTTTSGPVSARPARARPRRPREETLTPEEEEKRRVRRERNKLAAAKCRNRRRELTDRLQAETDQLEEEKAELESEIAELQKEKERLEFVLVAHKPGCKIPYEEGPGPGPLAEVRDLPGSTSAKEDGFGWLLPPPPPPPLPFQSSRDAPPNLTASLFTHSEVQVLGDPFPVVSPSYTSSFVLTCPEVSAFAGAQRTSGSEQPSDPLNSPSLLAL
PglD DTNB: inhibitors of Campylobacter jejuni PglD acetyltransferase | purified PglD enzyme, DTNB colorimetric CoA detection | inhibition, % at 12.5 µM | hit rate 0.098% among 360,000 | AID 602405; in the data active = inhibition above about 16%, passing the limit was not always enough
SIRT5 block: blocks human SIRT5 desuccinylation of peptide | Purified SirT5, succinyl-peptide AMC, trypsin-coupled fluorescence | hit rate 1.1% among 330,000 | inhibition, % at 15 µM | Q9NXA8; in the data active = inhibition above about 15%
dFosB act-2: delta FosB (mouse) homodimer activation. 2,400 tested, under 10 active. AID 588690. shares compounds with dFosB act-1. purified delta FosB, TAMRA-CDK5 oligo fluorescence polarization; normalised: neutral wells 0, positive control 100. activation, % at 24.9 µM;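 active = highest replicate activation at or above 34% and every replicate reaching that threshold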;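 note: higher polarization means more probe DNA bound by delta FosB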
Hits are given with their value; n = inactive; x = no result given. Shown are actives, neighbours in structure and some others; about 2.8% of the full set was active somewhere.

SMILES | FGF22 binding | CDK5 p35 inh | PvdQ inh | dFosB act-1 | PglD DTNB | SIRT5 block | dFosB act-2
Cc1ccc(/C=C/C(=O)Nc2ccc(S(N)(=O)=O)cc2)o1 | n | n | n | n | x | n | x
C[C@@H]1CN([C@H](C)CO)C(=O)c2cccc(NS(C)(=O)=O)c2O[C@@H]1CN(C)C(=O)Nc1ccc(F)cc1 | n | x | x | x | n | n | x
Cc1ccc(NC(=O)[C@H](Cc2c[nH]c3ccccc23)NC(=O)[C@@H]2Cc3ccccc3CN2)c(C)c1 | n | n | n | 33.9 | n | n | n
CC[C@@H](C)[C@@H]1CN([C@@H](C)CN2CCC[C@H]2CN2C(N)=NC[C@@H]2Cc2ccccc2)C(=N)N1CCc1ccc(Cl)c(Cl)c1 | x | n | n | 22.8 | n | x | n
Cc1ncc(CO)c(/C=N/NC(=S)Nc2cccc(Cl)c2)c1O | x | n | n | n | x | x | x
O=C(N/N=C/c1ccco1)c1cc(-c2ccc(Cl)cc2)n[nH]1 | n | n | n | 25 | x | n | n
CNc1nc(Nc2ccc(C(C)=O)cc2)nc(OC(C(F)(F)F)C(F)(F)F)n1 | x | n | n | 44 | n | x | n
CC(=O)N1[C@H](C(=O)Nc2ccccc2)[C@@H](CO)[C@@H]2Cn3c(ccc(C4=CCCC4)c3=O)[C@@H]21 | n | x | x | x | n | n | x
CCC(=O)NC(=S)Nc1ccc2oc(-c3ccc(OC)cc3)nc2c1 | n | n | n | 40 | x | n | n
O=C(CSc1nc(-c2ccccc2)cc(=O)[nH]1)NCc1ccc2c(c1)OCO2 | x | n | n | 48.6 | n | x | n
COc1cccc(-c2ccc([C@H]3[C@@H](CO)N4C(=O)CN(C(=O)c5cccnc5)C[C@H]34)cc2)c1 | n | x | x | x | x | n | x
CCC(=O)N1CC2(CN(Cc3ccc(F)cc3)C2)c2c(n(C)c3cc(OC)ccc23)[C@@H]1CO | n | x | x | x | x | n | x
CN(C)C(=O)CCc1ccc2c3c([nH]c2c1)[C@]1(C)[C@@H](C(=O)N2CCOCC2)C[C@H](CC(=O)NCc2ccco2)C(=O)N1CC3 | n | n | n | n | n | n | x
O=C(Cn1nnc(-c2ccc(Cl)cc2)n1)NCc1ccco1 | n | n | n | n | x | n | x
O=C(CCc1nc2ccccc2c(=O)[nH]1)Nc1nc(-c2cccs2)cs1 | n | n | n | 26 | x | n | n
CC(=O)Nc1ccc(NC(=O)c2cc(-c3ccc(C)c(C)c3O)n[nH]2)cc1 | n | n | n | 68 | n | n | n
O=C(CSc1nccn(-c2cccc(F)c2)c1=O)Nc1ccc(Cl)cc1F | n | n | n | 21.4 | n | n | n
COc1ccc(Cl)cc1C(=O)OCC(=O)c1c(N)n(C)c(=O)n(C)c1=O | n | x | x | x | n | n | x
CCSc1nnc(NC(=O)c2ccc(Br)s2)s1 | x | n | n | n | n | x | x
CCOC(=O)CSc1nnc(NC(=O)c2ccc3c(c2)OCO3)s1 | n | n | n | 40.8 | n | n | n
CCOC(=O)c1c(C)[nH]c(C(=O)OCC(=O)Nc2ccccc2)c1C | n | n | n | 27 | n | n | n
CCOC(=O)c1sc2nc(C)[nH]c(=S)c2c1C | n | n | n | 20.6 | x | n | n
Cc1ccccc1C(=O)NNC(=O)CSc1nc(-c2ccccc2)cc(=O)[nH]1 | n | n | n | 40.3 | x | n | n
CCN(C(=O)COC(=O)c1ccc2ccccc2c1)c1c(N)n(Cc2ccccc2)c(=O)[nH]c1=O | n | n | n | 38 | n | n | n
C[C@@H]1CN([C@@H](C)CO)C(=O)c2cc(-c3ccccc3)cnc2O[C@@H]1CN(C)C(=O)Cc1cccnc1 | n | x | x | x | n | n | x
COc1ccc(CC(=O)Nc2ccc(-c3noc(-c4ccc(Cl)cc4)n3)cc2)cc1 | x | n | n | 60 | n | x | n
CC(C)c1ccc(NC(=O)[C@@H](C)NC(=O)[C@@H]2Cc3ccccc3CN2)cc1 | n | n | n | n | x | n | x
O=S(=O)(c1ccc(Cl)cc1)N1CCc2ccccc21 | n | n | n | 18 | n | n | n

Source: PubChem BioAssay (Broad Institute)
